Values joined by “and” are separate entries in the source; they are usually repeats but may differ in a detail not shown here. Equal values may be shown once. Results filed as inconclusive are left out. Where a structure was tested more than once in an assay, its records may differ in their call. Active and inactive are the calls of the source. Rule for the calls, unless noted: active = hit-call score of the fitted dose curve at least 0.9, where 1 is the maximum; inactive = score below 0.9.
Experiments:
[1] = CCTE_Shafer_MEA_acute_network_burst_percentage: CCTE's Neural Acute Assay for Percentage of Network Bursts, Shafer Lab (AID 2284022);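 note: curves fitted for loss so actives lower network burst percentage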
Procedure, shortened: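 Rat cortical cultures, DIV 13/15; 20 min equilibration, 40 min baseline, compound 0.03-40 uM, 40 min recording, 37 C. Spikes: 300-5000 Hz band-pass, threshold 8x rms noise. Readout: % change in network-burst spike fraction; loss direction vs DMSO.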

[2] = CCTE_Shafer_MEA_acute_cross_correlation_HWHM: CCTE's Neural Acute Assay for Cross Correlation at Half Width at Half Maximum, Shafer Lab (AID 2284026);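 note: percent change per well from pre-dose baseline in spike cross-correlogram half width; hits are a decrease in cross-correlogram half width relative to DMSO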
Procedure, shortened: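 Read-out: half width at half maximum of action-potential cross-correlogram, percent change versus pre-treatment baseline, fitted in loss direction against DMSO. Rat cortical cultures, DIV 13 or 15, dosed 0.03-40 uM, 40-min recordings at 37 C.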

[3] = CCTE_Shafer_MEA_dev_firing_rate_mean: CCTE's Neural Network Formation Assay for Mean Firing Rate, Shafer Lab (AID 2284031);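 for AC50: curve fitted for loss of firing so AC50 reflects decreased mean firing rate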
Procedure, shortened: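 Read-out: spike count/recording length, averaged over active electrodes, then AUC across days 5, 7, 9, 12. Rat cortical cultures on MEA; continuous 12-day exposure, media and treatment renewed DIV 5, 9; DMSO baseline.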

[4] = CCTE_Shafer_MEA_dev_per_burst_spike_percent: CCTE's Neural Network Formation Assay for Percent of Spikes in a Burst, Shafer Lab (AID 2284032);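 for AC50: fitted as a decrease in burst spike percentage below DMSO baseline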
Procedure, shortened: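 Value is trapezoidal AUC over recordings on days 5, 7, 9 and 12 of the well-mean fraction of spikes falling in single-electrode bursts; rat cortical cultures exposed continuously from plating, treatment renewed DIV 5 and 9, fitted downward against DMSO.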

[5] = CCTE_Shafer_MEA_dev_bursting_electrodes_number: CCTE's Neural Network Formation Assay for Number of Bursting Electrodes, Shafer Lab (AID 2284043; active = hit-call score of the fitted dose curve at least 0.9, where 1 is the maximum;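 for AC50: potency is for loss of bursting electrodes relative to DMSO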)
Procedure, shortened: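 Rat cortical primary neurons, 48-well MEA, 16 electrodes/well; dosing DIV 0–12, re-dosed with full media change DIV 5, 9. Recordings DIV 5/7/9/12, AxIS adaptive spike detector; bursting electrode = ≥1 burst/2 min. AUC across days; loss of signal vs DMSO.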

[6] = CCTE_Shafer_MEA_dev_per_burst_interspike_interval: CCTE's Neural Network Formation Assay for Burst Interspike Interval, Shafer Lab (AID 2284044);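 for AC50: potency for a decrease of within-burst interspike interval below DMSO level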
Procedure, shortened: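 Readout is the average time between spikes inside single-electrode bursts, taken as a well mean across bursting electrodes. Cortical neurons from rat developed networks on MEA plates under continuous 12-day exposure; recordings on days 5, 7, 9 and 12 were integrated by trapezoidal AUC.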

[7] = CCTE_Shafer_MEA_dev_burst_duration_mean: CCTE's Neural Network Formation Assay for Mean Burst Duration, Shafer Lab (AID 2284045);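 for AC50: curve fitted for loss meaning shorter burst duration than DMSO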
Procedure, shortened: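 Rat cortical cultures, 1.5 x 10^5 cells/well with laminin drop; continuous dosing days 0–12, media plus treatment refreshed DIV 5, 9. AxIS adaptive spike detection; mean single-electrode burst duration, AUC over four recordings, negative direction vs DMSO.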

[8] = CCTE_Shafer_MEA_dev_interburst_interval_mean: CCTE's Neural Network Formation Assay for Mean Interburst Interval, Shafer Lab (AID 2284046);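 note: well-mean interburst interval of bursting electrodes as AUC over four recording days; curve fitted for decrease in interburst interval relative to DMSO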
Procedure, shortened: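 Primary rat cortical neurons on PEI-coated 48-well MEA plates (laminin added with cells at plating) (16 electrodes/well), exposed from plating day 0 with renewal at DIV 5 and 9. Mean inter-burst interval averaged over bursting electrodes, AUC across days 5, 7, 9, 12; DMSO baseline.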

[9] = CCTE_Shafer_MEA_dev_inter_network_spike_interval_mean: CCTE's Neural Network Formation Assay for Mean Inter-network Spike Interval, Shafer Lab (AID 2284047);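 for AC50: potency for a decrease in mean inter-network spike interval below DMSO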
Procedure, shortened: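 Mean time between consecutive network-spike peaks, recorded extracellularly (adaptive spike detection) on DIV 5, 7, 9 and 12, summarized as trapezoidal AUC. Rat cortical cultures on MEAs dosed continuously days 0–12, re-dosed at feeds; loss-of-signal fit relative to DMSO.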

[10] = CCTE_Shafer_MEA_dev_network_spike_number: CCTE's Neural Network Formation Assay for Number of Network Spikes, Shafer Lab (AID 2284048);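 for AC50: fit as a loss of signal meaning fewer network spikes than DMSO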
Procedure, shortened: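 Rat cortical primary cultures on 48-well MEA (16 electrodes/well); continuous exposure DIV 0–12, full medium and treatment exchange DIV 5, 9. Readout: network spike count, AxIS adaptive detection, recordings DIV 5/7/9/12 collapsed to AUC; loss-of-signal fit, DMSO baseline.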

[11] = CCTE_Shafer_MEA_dev_network_spike_duration_std: CCTE's Neural Network Formation Assay for Standard Deviation of Network Spike Duration, Shafer Lab (AID 2284052);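 note: hits are decreases in network spike duration SD versus DMSO vehicle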
Procedure, shortened: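 Network spike duration variability was collapsed across recordings on days 5, 7, 9 and 12 by trapezoidal area-under-curve and fitted downward against DMSO. Cultures were rat cortical neurons on PEI-coated MEA plates, dosed continuously from plating, refed with compound DIV 5/9.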

[12] = CCTE_Shafer_MEA_dev_per_network_spike_spike_number_mean: CCTE's Neural Network Formation Assay for Mean Number of Spikes in a Network Spike, Shafer Lab (AID 2284053);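 for AC50: fitted as decrease in spikes per network spike relative to DMSO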
Procedure, shortened: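 Mean spike count within each network spike, taken in a 0.05 s window at its peak, was recorded on days 5, 7, 9 and 12 and integrated as trapezoidal area under the curve. Rat cortical cultures on MEA plates received continuous compound from day 0, refreshed at medium changes on DIV 5 and 9.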

[13] = CCTE_Shafer_MEA_dev_per_network_spike_spike_percent: CCTE's Neural Network Formation Assay for Percent of Spikes in a Network Spike, Shafer Lab (AID 2284054)
Procedure, shortened: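 Read-out: percent of spikes falling in a 0.05 s window at network-spike peak, from spontaneous MEA recordings on days 5, 7, 9 and 12; trapezoidal AUC; loss of signal versus DMSO. Rat cortical cultures, compound present throughout.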

[14] = CCTE_Deisenroth_AIME_384WELL_CTox_Active: Cytotoxicity Assessment (CTOX) in CCTE's 384-well Estrogen Receptor Transactivation Assay with AIME metabolic competence (metabolism positive), Deisenroth Lab (AID 2284037; active = hit-call score of the fitted dose curve at least 0.9, where 1 is the maximum;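 note: chemicals first conditioned 2 h by alginate-bound induced rat liver S9 before cells; activity means signal loss indicating cell death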)
Procedure, shortened: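 Chemicals pre-incubated 2 hours with alginate-immobilised phenobarbital/beta-naphthoflavone-induced male Sprague Dawley rat liver S9, then conditioned medium applied 24 hour to VM7Luc4E2 cells. Viability by fluorogenic protease substrate; 10-point series 0.002 - 200 uM.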

[15] = CCTE_Deisenroth_AIME_384WELL_CTox_Inactive: Cytotoxicity Assessment (CTOX) in CCTE's 384-well Estrogen Receptor Transactivation Assay without AIME metabolic competence (metabolism negative), Deisenroth Lab (AID 2284039; active = hit-call score of the fitted dose curve at least 0.9, where 1 is the maximum;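 note: cell viability via live-cell protease substrate cleaved to fluorescent probe; cells exposed 24 h to medium preincubated 2 h with alginate-water beads without S9; loss of fluorescence signal means loss of viability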)
Procedure, shortened: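 Fluorescent protease-substrate viability readout after 24 h exposure of VM7Luc4E2 cells to conditioned medium. Chemicals (0.002–200 uM) first sat 2 h over alginate-water beads, no S9. Data fitted bidirectionally, loss of signal meaning viability loss.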

DIO2 (gene 1734) = test: CCTE_GLTED_hDIO2: CCTE's human Deiodinase 2 (DIO2) Inhibition Assay, Great Lakes Toxicology and Ecology Division (GLTED) Lab (AID 2284050; active = hit-call score of the fitted dose curve at least 0.9, where 1 is the maximum)
Procedure, shortened: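 Readout: absorbance from Sandell-Kolthoff detection of free iodide released by human DIO2 during a 3 h incubation with chemical. Cell-free format, n=3; activity fitted relative to DMSO negative control.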

DIO3 (gene 1735) = test: CCTE_GLTED_hDIO3: CCTE's human Deiodinase 3 (DIO3) Inhibition Assay, Great Lakes Toxicology and Ecology Division (GLTED) Lab (AID 2284055; active = hit-call score of the fitted dose curve at least 0.9, where 1 is the maximum;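 note: potency is for inhibition seen as loss of released iodide signal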)
Procedure, shortened: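 hDIO3 (adenovirus-expressed) + test chemical, 3 h incubation; free iodide quantified by Sandell-Kolthoff reaction, absorbance read-out. DMSO negative control, n=3.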

[16] = biological target: Estrogen receptor (Homo sapiens) (UniProt P03372); test: CCTE_Deisenroth_AIME_384WELL_LUC_Active: CCTE's 384-well Estrogen Receptor Transactivation Assay with AIME metabolic competence (ERTA luciferase; metabolism positive), Deisenroth Lab (AID 2284030; active = hit-call score of the fitted dose curve at least 0.9, where 1 is the maximum)
Procedure, shortened: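 Readout: bioluminescent luciferase induction in VM7Luc4E2 cells 24 hour after receiving medium from a 2 h rat hepatic S9 (induced, alginate microsphere) metabolism step. Concentrations 0.002 - 200 uM; activity scaled to 17beta-estradiol positive control.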

[17] = biological target: Estrogen receptor (Homo sapiens) (UniProt P03372); test: CCTE_Deisenroth_AIME_384WELL_LUC_Shift: CCTE's 384-well Estrogen Receptor Transactivation Assay with AIME metabolic competence data shift (ERTA luciferase; difference in metabolism positive and negative), Deisenroth Lab (AID 2284041);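 note: shift is response with S9 minus without S9 so positive means metabolism raised ER signal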
Procedure, shortened: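 Chemicals (0.002–200 uM, 10 points) pre-incubated 2 h with alginate-encapsulated induced male Sprague Dawley rat liver S9 or S9-free, then medium applied 24 h to VM7Luc4E2 cells; luciferase. Endpoint is per-concentration difference, S9-positive minus negative.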

Measured: AC50

Estrogen receptor (Homo sapiens), sequence (P03372 whole entry, looked up): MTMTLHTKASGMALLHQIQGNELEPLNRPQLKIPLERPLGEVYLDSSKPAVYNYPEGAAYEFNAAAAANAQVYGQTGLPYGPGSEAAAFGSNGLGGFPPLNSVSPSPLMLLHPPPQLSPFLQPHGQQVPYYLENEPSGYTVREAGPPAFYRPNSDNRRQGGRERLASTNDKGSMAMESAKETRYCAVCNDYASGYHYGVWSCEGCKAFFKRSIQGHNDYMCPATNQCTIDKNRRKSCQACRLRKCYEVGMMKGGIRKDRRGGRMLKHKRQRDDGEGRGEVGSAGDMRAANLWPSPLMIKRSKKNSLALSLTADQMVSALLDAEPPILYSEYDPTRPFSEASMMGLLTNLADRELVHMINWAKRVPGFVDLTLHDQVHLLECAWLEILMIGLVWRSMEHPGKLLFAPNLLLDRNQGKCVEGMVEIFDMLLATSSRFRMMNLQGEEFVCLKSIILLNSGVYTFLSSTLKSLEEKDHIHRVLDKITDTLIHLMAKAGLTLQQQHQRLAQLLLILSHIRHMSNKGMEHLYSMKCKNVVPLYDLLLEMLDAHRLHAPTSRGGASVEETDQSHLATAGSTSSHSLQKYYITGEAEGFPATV

CCOP(=S)(Oc1cnc(C(C)(C)C)nc1)OC(C)C (stereo not given)
active: [1] 24.6 µM | [2] 26.9 µM | [3] 12.2 µM | [4] 89.1 µM and 12.9 µM | [5] 91.8 µM and 12 µM | [6] 12 µM | [8] 50 µM and 16.6 µM | [10] 14800 nM | [12] 67.3 µM and 9.31 µM | [13] 84.5 µM and 23 µM
inactive: [3] | [6] | [7] | [9] | [10] | [11]

COP(=O)(NC(C)=O)SC (stereo not given)
inactive: [1] | [2] | [3] | [4] | [14] | [15] | [5] | [6] | [7] | [8] | [9] | [10] | [11] | [12] | [13]

CNC(=O)ON=C(SC)C(=O)N(C)C
inactive: [1] | [2]

C=C(C)[C@H]1Cc2c(ccc3c2O[C@@H]2COc4cc(OC)c(OC)cc4[C@@H]2C3=O)O1
active: [2] 30.7 µM | [3] 19.6 nM and 16.2 nM | [4] 24.4 nM and 20.6 nM | [5] 22.8 nM and 12.4 nM | [6] 36.4 nM and 32.6 nM | [7] 29.8 nM and 31 nM | [8] 41.4 nM and 31.6 nM | [9] 20.1 nM and 26.2 nM | [10] 14 nM and 10.7 nM | [11] 27.7 nM and 14.6 nM | [12] 0.0145 µM | [13] 16.8 nM and 13.3 nM | DIO3 (gene 1735) 2.39 µM
inactive: [1] | DIO2 (gene 1734)

CSC1=N[C@@](C)(c2ccccc2)C(=O)N1Nc1ccccc1
active: [1] 22.1 µM | [2] 29.8 µM and 18.1 µM
inactive: [1] | [3] | [4] | [5] | [6] | [7] | [8] | [9] | [10] | [11] | [12] | [13]

Cc1ccn2nc(S(=O)(=O)Nc3c(F)cccc3F)nc2n1
inactive: [1] | [2]

CC(=NC#N)N(C)Cc1ccc(Cl)nc1
inactive: [1] | [2] | [3] | [4] | [5] | [6] | [7] | [8] | [9] | [10] | [11] | [12] | [13]

CN(C)[C@@H]1C(=O)C(C(N)=O)=C(O)[C@@]2(O)C(=O)C3=C(O)c4c(O)cccc4[C@@](C)(O)[C@H]3[C@H](O)[C@@H]12
active: [4] 50 µM | [5] 22.7 µM | DIO2 (gene 1734) 100 µM and 61.6 µM | [12] 50 µM | [13] 89.4 µM | DIO3 (gene 1735) 71.9 µM and 25.6 µM and 24.8 µM
inactive: [1] | [2] | [3] | [14] | [15] | [6] | [7] | [8] | [9] | [10] | [11]

CN1COCN(Cc2cnc(Cl)s2)C1=N[N+](=O)[O-]
inactive: [1] | [2] | [3] | [4] | [5] | [6] | [7] | [8] | [9] | [10] | [11] | [12] | [13]

CC(C)N(C(=O)SCC(Cl)=C(Cl)Cl)C(C)C
inactive: [3] | [15] | [7] | [8] | [9] | [10] | [11]
active: [1] 25.7 µM and 20 µM | [2] 20 µM and 15 µM | [4] 24.4 µM | [5] 15 µM | [12] 15 µM | [13] 15 µM

O=[N+]([O-])c1cc(C(F)(F)F)c(Cl)c([N+](=O)[O-])c1Nc1ncc(C(F)(F)F)cc1Cl
inactive: [16] | [17]
active: [1] 1.13 µM | [2] 5.3 µM | [3] 0.786 µM | [4] 0.669 µM | [14] 100 µM | [15] 142 µM | [5] 0.374 µM | [6] 0.783 µM | [7] 549 nM | [8] 885 nM | [9] 1.9 µM | [10] 425 nM | DIO2 (gene 1734) 2.04 µM | [11] 291 nM | [12] 0.771 µM | [13] 0.742 µM | DIO3 (gene 1735) 2.04 µM

O=C(O)c1cc(Oc2ccc(C(F)(F)F)cc2Cl)ccc1[N+](=O)[O-]
inactive: [1] | [2] | [14] | [15]

CC(C)[C@H](C(=O)O[C@H](C#N)c1cccc(Oc2ccccc2)c1)c1ccc(Cl)cc1
active: [1] 0.962 µM | [2] 4.36 µM | [3] 3.13 µM | [4] 5.46 µM | [5] 4.15 µM | [6] 17.6 µM | [8] 17900 nM | [10] 703 nM | [12] 3.72 µM | [13] 0.732 µM
inactive: [7] | [9]
